Measured values from PubChem BioAssay (NCI).
About 83,000 compounds went through this panel and 20% of them were active in at least one assay; those are over-represented in the sample as a whole.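 Method: cells in 96-well plates; compound added at one concentration; 48 h incubation; percent growth measured; values under 10 scored active.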 A number with no mark means an inactive call. The source made the active and inactive calls.

What was measured:
Assay in all cases: NCI-60 one-dose screen, 48 h (100 = growth as untreated, 0 = no growth, -100 = all killed)
Conditions in all cases: 10 µM unless noted
SR leukemia = system: SR leukemia
OVCAR-8 ovarian = system: OVCAR-8 ovarian
OVCAR-5 ovarian = system: OVCAR-5 ovarian
OVCAR-4 ovarian = system: OVCAR-4 ovarian
SK-OV-3 ovarian = system: SK-OV-3 ovarian
IGROV1 ovarian = system: IGROV1 ovarian
OVCAR-3 ovarian = system: OVCAR-3 ovarian
HS 578T breast = system: HS 578T breast
NCI/ADR-RES ovarian = system: NCI/ADR-RES ovarian
RPMI-8226 leukemia = system: RPMI-8226 leukemia

| Structure (SMILES) | growth (SR leukemia) | growth (OVCAR-8 ovarian) | growth (OVCAR-5 ovarian) | growth (OVCAR-4 ovarian) | growth (SK-OV-3 ovarian) | growth (IGROV1 ovarian) | growth (OVCAR-3 ovarian) | growth (HS 578T breast) | growth (NCI/ADR-RES ovarian) | growth (RPMI-8226 leukemia) |
| --- | --- | --- | --- | --- | --- | --- | --- | --- | --- | --- |
| Clc1ccc2c(c1)C(Br)c1cc(Cl)cc(Cl)c1-2 (configuration not stated) | -4.33% (active) | 101% | 84.4% | 88.5% | 80% | 57.1% | 91.7% | 65.1% | 96.1% | – |
| COc1ccc2[nH]c(=O)c(CNc3ccc(Nc4nccc(-c5ccc(Cl)cc5)n4)cc3)cc2c1 | 54% | – | 103% | 99.9% | 118% | 89.1% | 89.3% | 101% | 92.5% | 77.6% |
| Nc1ccc2c(c1Br)Cc1ccccc1-2 | 93.6% | 98.6% | 94.6% | 98.6% | 95.4% | 108% | 99.1% | 95.4% | 100% | – |
